# Assay outcomes: PubChem, National Center for Advancing Translational Sciences (NCATS)
# An excerpt weighted towards active compounds, which were near 12% of everything screened.
# G9a inh: qHTS Assay for Inhibitors of Histone Lysine Methyltransferase G9a. Histone-lysine N-methyltransferase EHMT2 (Homo sapiens), Q96KQ7. G9a H3K9 monomethylation, AlphaScreen, 2 h. Potency, µM (doses to about 102 µM), without a hit: at the highest dose activity, negative = inhibition, usual class: inhibitors. 350,000 compounds, 8.8% hits; further: on the % scale 0 is the no-effect control and ±100 the full control effect; nearly all actives have a fitted effect of over 75% in size
#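 AlphaScreen read-out: biotin-H3K9 peptide (500 nM) methylation by 20 nM enzyme with 20 uM SAM, 2 h at room temperature after 15 min compound preincubation; anti-monomethyl H3K9 antibody plus donor/acceptor beads, 10 min dark.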
# JMJD2A Tudor inh: qHTS Assay for Inhibitors of JMJD2A-Tudor Domain | Potency, µM (top dose mostly 114 µM), for inactives: at the top dose activity change, negative = inhibition, hits mostly inhibitors | 390,000 compounds, 4.4% hits | AlphaScreen JMJD2A-Tudor / H3K4me3 peptide binding; further: on the % scale 0 is the no-effect control and ±100 the full control effect; nearly all actives have a fitted effect of over 50% in size
# Target sequence (O75164 whole entry, looked up, the tested form may be a part): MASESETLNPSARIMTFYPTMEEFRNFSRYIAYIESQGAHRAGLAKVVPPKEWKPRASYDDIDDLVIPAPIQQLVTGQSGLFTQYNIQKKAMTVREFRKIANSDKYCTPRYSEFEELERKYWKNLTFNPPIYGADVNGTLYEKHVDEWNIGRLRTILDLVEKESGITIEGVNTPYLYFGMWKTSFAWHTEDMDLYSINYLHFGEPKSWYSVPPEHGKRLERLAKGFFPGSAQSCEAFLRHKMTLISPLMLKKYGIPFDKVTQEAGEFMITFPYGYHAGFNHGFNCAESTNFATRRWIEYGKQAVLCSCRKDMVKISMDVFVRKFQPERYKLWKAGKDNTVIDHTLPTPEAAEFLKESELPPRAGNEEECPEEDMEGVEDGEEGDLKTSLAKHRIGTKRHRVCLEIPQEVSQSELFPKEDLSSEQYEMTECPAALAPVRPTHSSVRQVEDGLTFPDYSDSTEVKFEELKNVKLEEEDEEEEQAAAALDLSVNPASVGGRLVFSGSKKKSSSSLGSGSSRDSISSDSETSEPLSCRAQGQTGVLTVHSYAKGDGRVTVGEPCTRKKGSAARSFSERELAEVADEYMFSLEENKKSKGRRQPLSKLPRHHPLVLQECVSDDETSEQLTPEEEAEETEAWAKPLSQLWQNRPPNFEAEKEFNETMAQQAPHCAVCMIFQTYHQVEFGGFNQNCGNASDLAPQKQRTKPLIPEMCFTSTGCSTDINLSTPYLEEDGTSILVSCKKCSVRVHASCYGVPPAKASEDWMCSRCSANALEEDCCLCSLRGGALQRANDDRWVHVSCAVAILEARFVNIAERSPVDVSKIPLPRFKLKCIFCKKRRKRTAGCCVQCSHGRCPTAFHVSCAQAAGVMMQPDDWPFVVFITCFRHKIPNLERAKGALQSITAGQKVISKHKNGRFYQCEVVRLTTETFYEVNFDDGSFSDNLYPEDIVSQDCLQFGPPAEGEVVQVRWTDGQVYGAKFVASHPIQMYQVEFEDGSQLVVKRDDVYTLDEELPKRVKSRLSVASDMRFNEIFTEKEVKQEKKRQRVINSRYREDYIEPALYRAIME
# BAZ2B inh: qHTS Assay for Inhibitors of BAZ2B; Bromodomain adjacent to zinc finger domain protein 2B (Homo sapiens), Q9UIF8; AlphaScreen BAZ2B-H3K14Ac peptide displacement; Potency, µM (series often up to 114 µM), without a hit: at the top dose activity change, negative = inhibition, hits mostly inhibitors; 360,000 compounds, 4.4% hits; AID 504333, 2011; further: on the % scale 0 is the no-effect control and ±100 the full control effect; nearly all actives have a fitted effect of over 60% in size
#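 AlphaScreen luminescence quantifies BAZ2B engagement of H3K14Ac peptide; the protein and biotinylated peptide are both at 50 nM final, buffer PBS pH 7.4 with 0.01% Tween-20, all steps at room temperature.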
# PLK1 PBD inh: qHTS for Inhibitors of PLK1-PDB (polo-like kinase 1 - polo-box domain): Primary Screen | Serine/threonine-protein kinase PLK1 (Homo sapiens), P53350 | 360,000 compounds, 2.8% hits | AID 720504, 2013 | Potency, µM, for the others: max response, negative = inhibition, hits mostly inhibitors | Plk1 PBD binding of FITC phosphopeptide, fluorescence polarization; further: series mostly up to about 57 µM; on the % scale 0 is the no-effect control and ±100 the full control effect; nearly all actives have a fitted effect of over 65% in size
# Sfp PPTase inh: qHTS Assay for Inhibitors of Bacillus subtilis Sfp phosphopantetheinyl transferase (PPTase). Biochemical Sfp PPTase activity, qHTS. Potency, µM, without a hit: largest response in the series, negative = inhibition, usual class: inhibitors. 310,000 compounds, 3.5% hits;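 further: the enzyme is Sfp with the accession as filed and its product quenches rhodamine fluorescence; 0% = enzyme reaction without inhibitor and -100% = no enzyme wells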
#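 Buffer: 50 mM Hepes-Na pH 7.6, 10 mM MgCl2, 0.01% Nonidet P-40, 0.01% BSA. Enzyme 15 nM, pre-exposed to compound 15 min; substrates then added and fluorescence change tracked over 30 min.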
# HP1b chromo inh: HTS for Inhibitors of HP1-beta Chromodomain Interactions with Methylated Histone Tails; Chromobox protein homolog 1 (Homo sapiens), P83916; AlphaScreen HP1-beta / biotin-H3K9me3 peptide binding; Potency, µM (top dose mostly 114 µM), for the others: at the top dose activity change, negative = inhibition, most hits filed as inhibitors; 390,000 compounds, 0.56% hits; AID 540317, 2011; further: nearly all actives have a fitted effect of over 70% in size
#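 HP1-beta protein (50 nM final) preincubated 30 min at room temperature with biotinylated H3(1-18)K9me3 peptide (50 nM) in PBS pH 7.4, 0.01% Tween-20, then compound added for 30 min. AlphaScreen streptavidin donor/nickel chelate acceptor beads (10 ug/mL final), 30 min dark, luminescence read.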
# An asterisk follows results filed as active; ? = inconclusive; . = not tested or not shown; ! = repeats disagree; [ ] = remark or other dose. The call rests on the fitted dose curve; in most records, active means well fitted curve in the direction sought with a large enough effect; inconclusive means small, poorly fitted or top-dose-only effect, or another doubt; inactive means no such curve, though single readings can be large; an effect the other way counts as inactive or inconclusive. Potency means the concentration at half of the fitted maximal effect.
SMILES,G9a inh,JMJD2A Tudor inh,BAZ2B inh,PLK1 PBD inh,Sfp PPTase inh,HP1b chromo inh
COc1cccc(NC(=O)COC(=O)CCC2CCCC2)c1,28.9%[59 µM],-2.1%,14.6%,-3.0%,.,35.1%
O=[S+]([O-])(c1ccc2c(c1)OCCO2)N1CCN([S+](=O)([O-])c2ccc(F)cc2Cl)CC1,.,-11.0%,.,.,.,.
CCn1c(=O)c2cc(C(=O)NCCc3ccc(OC)c(OC)c3)sc2c2ccccc21,-9.7%[59 µM],-16.8%,-3.1%,.,.,11.1%
O=C(/C=C\c1ccco1)NC(=S)Nc1ccccc1O,44.7µM*,-11.8%[11.4 µM],50.1µM*,?,?,-12.4%
Cc1ccc(/C=N/n2cc(-c3ccccc3)[nH]c2=S)s1,?,?,-25.6%,-10.2%,31.6µM*,31.2%
O=C1CC(c2ccco2)CC2=C1C(c1ccc(O)cc1)n1nc(C(F)(F)F)nc1N2 (stereo unspecified),.,56.2µM*,.,.,.,?
CCOc1ccccc1N(CC(=O)NC1CCCCC1)S(=O)(=O)c1ccccc1,25.1µM*,-9.0%,-0.8%,-4.6%,10.6%,8.5%
COc1ccc(CCNC(=O)CCNC(=O)c2ccc([N+](=O)[O-])cc2)cc1,30.7%,6.4%,1.1%,4.1%,8.0%,27.2%
CCOC(=O)c1ccc(NC(=O)c2c(NCc3ccc(OC)c(OC)c3OC)sc3c2CCC(C)C3)cc1 (stereo unspecified),-43.3%[59 µM],?,?,.,.,4.0%
CCN1CCN(c2ccc(S(=O)(=O)N3CCCCC3)cc2NC(=O)c2cccc(C)c2)CC1,50.1µM*,-33.8%,-33.7%,-3.1%,.,-8.0%
O=C1c2ccccc2C(=O)N1CC(O)COCc1ccccc1 (stereo unspecified),2.2%[0.501 µM],-5.5%,-6.3%,-12.2%,-3.4%,8.6%
COc1ccc(OCC(=O)Nc2ccc3c(c2)nc2n3CCSC2)cc1,2µM*,-13.2%,-0.7%,-19.4%,4.7%,2.7%
CC(C)(C)c1ccc(C(=O)NCCCNC(=O)c2cccnc2)cc1,14.4%,-6.2%,-3.0%,1.9%,1.7%,14.7%
CC(=O)N(Cc1cc(=O)[nH]c2ccccc12)c1cccc(C)c1,?,31.6µM*,-6.3%,-4.2%,44.7µM*,-24.9%
CC(=O)Nc1ccc(NCN2C(=O)C3C4CCC(C4)C3C2=O)cc1 (stereo unspecified),20.5%,44.4%,5.6%,1.5%,-6.1%,15.2%
O=C(N/N=C/c1cc([N+](=O)[O-])ccc1O)C1CCCCC1,10.5%[59 µM],-19.7%,-32.6%,-2.9%,22.0%,31.5%
CC(C)N(C(=O)[C@H]1CC(CC(=O)NCCC2=CCCCC2)C(=O)N2CCc3c([nH]c4ccccc34)[C@]12C)C(C)C (stereo partly specified),.,?,.,-10.4%,.,-6.7%
O=C(CN1CCCCC1CO)c1ccc(OC(F)F)cc1 (stereo unspecified),56.2µM*,2.1%,-14.4%,-5.1%,16.0%,47.7%
O=C(CN1CCN(c2cccc(C(F)(F)F)c2)CC1)NCc1ccccc1,.,-15.0%,-8.5%,-12.1%,3.3%,21.1%
O=c1c(O)c(-c2ccc(O)cc2)oc2ccc(O)cc12,.,.,.,.,15.5%,.
CCOC(=O)Cn1c(=S)[nH]c2c(oc3ccc(Cl)cc32)c1=O,?,-22.9%,0.0%,-13.1%,?,28.2%
COc1cccc(C(c2c(N)[nH]c(=S)[nH]c2=O)c2c(N)[nH]c(=S)[nH]c2=O)c1,.,?,-8.1%,-7.5%,79.4µM*,19.8%
CNCC(O)Cn1c2c(c3ccccc31)CCCC2 (stereo unspecified),50.1µM*,28.2µM*,?,-23.3%,12.2%,-4.9%
COCc1nnc(NC(=O)C2CC(=O)N(CCc3ccc(F)cc3)C2)s1 (stereo unspecified),39.8µM*,-7.7%,?,?,?,-29.0%
CNCc1nc2ccccc2[nH]1,.,?,?,?,?,65.6%
SMILES,G9a inh,JMJD2A Tudor inh,BAZ2B inh,PLK1 PBD inh,Sfp PPTase inh,HP1b chromo inh
CN(C1CCS(=O)(=O)C1)S(=O)(=O)c1cccs1 (stereo unspecified),6.6%[0.501 µM],4.8%,0.4%,0.8%,.,22.3%
Oc1ccccc1N=Cc1c(O)ccc2ccccc12,7.94µM*,?,11.2µM*,37.2%,-0.7%,-3.5%
Cc1ccc(/C=N/n2c(C)cc(C)c(C#N)c2=O)cc1,24.4%[59 µM],-3.7%,-5.1%,-0.5%,2.8%,51.0%
CCS(=O)(=O)c1ccc(N)cc1,3.98µM*,-24.7%,1.1%,-3.2%,-25.9%,24.9%
CCSc1nnc(NC(=O)c2nc3nc(C)cc(C)n3n2)s1,-30.0%,15.8µM*,-38.8%,2.5%,?,9.6%
O=C(Nc1nc(-c2ccncc2)cs1)c1ccco1,35.5µM*,-15.5%,-9.1%,-20.1%,-26.8%,21.1%
CCCCn1c(SCC(=O)Nc2ccc3c(c2)CCC3)nc2ccccc2c1=O,-13.6%[59 µM],-23.4%,-16.0%,29.9µM*,4.2%,15.4%
C1=C(CCNc2nnnn2-c2ccccc2)CCCC1,-6.2%[59 µM],50.1µM*,7.0%,21.2µM*,12.4%,2.2%
Cc1ccc(CN2CCN(/N=C\c3cccc([N+](=O)[O-])c3)CC2)cc1,28.2µM*,44.7µM*,28.2µM*,-1.4%,-6.1%,35.5µM*
Cc1cc2oc(C(=O)Nc3ccc(S(=O)(=O)Nc4onc(C)c4C)cc3)cc(=O)c2cc1C,8.1%[59 µM],-26.4%,2.6%,.,.,1.1%
O=S1(=O)C[C@H](N2CCC[C@@H]2CO)[C@@H](COCc2ccccc2)N1,.,.,.,-3.8%,.,.
Cc1nc(NC(=S)NC(=O)c2cccs2)sc1C(=O)N(C)C,?,-35.1%,-17.5%,-14.1%,50.1µM*,17.9%
Cc1cccc(CCNC(=O)CN(c2ccc(C(C)C)cc2)S(=O)(=O)c2c(C)nn(C)c2C)c1,-37.7%[59 µM],-20.5%,-13.1%,.,.,34.4%
